According to PubChem BioAssay (NCATS):
Records with an inconclusive call do not appear. Activity calls are given as the source filed them. Unless noted, calls follow the shape of the dose curve; as a rule, active = well fitted curve in the direction sought with a large enough effect; inconclusive = small, poorly fitted or top-dose-only effect, or another doubt; inactive = no such curve, though single readings can be large; an effect the other way counts as inactive or inconclusive.

Legend:
[1] = Cell Viability - LYMP2-003 (AID 965);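 also: potency is read from the fitted curve at half-maximal effect; cells exposed to compounds for 24 h before reading; nearly all actives have a fitted effect of over 50% in size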
Summary of the method: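 Seed 2500 lymphoblastoid cells/well; incubate 5 hr, 37 C; add compounds; incubate 24 hr, 37 C; add CellTiter-Glo, 30 min RT; read luminescence. AC50 from Hill fit.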

[2] = Cell Viability - LYMP2-004 (AID 966); also: potency is read from the fitted curve at half-maximal effect; nearly all actives have a fitted effect of over 65% in size
Summary of the method: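 Viable-cell number estimated from ATP luminescence (CellTiter-Glo) in 2500 human lymphoblastoid cells/well after 24 hr at 37 C with compound. AC50 fitted to the standard Hill equation.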

[3] = Cell Viability - LYMP2-005 (AID 967);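 also: potency is read from the fitted curve at half-maximal effect; cells exposed to compound for 24 h at 37 °C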
Summary of the method: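 Acute cytotoxicity is scored as a concentration-dependent drop in intracellular ATP in human lymphoblastoid LYMP2-005 cells after 24 h compound treatment. ATP is quantified by luciferase luminescence, and AC50 is derived by Hill-equation modelling.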

[4] = Cell Viability - LYMP2-009 (AID 968);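 also: potency is read from the fitted curve at half-maximal effect; cells exposed to compound for 24 h at 37 °C; nearly all actives have a fitted effect of over 55% in size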
[5] = Cell Viability - LYMP2-011 (AID 969); also: potency is read from the fitted curve at half-maximal effect; nearly all actives have a fitted effect of over 60% in size
Summary of the method: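 Cells seeded at 2500 per well rest 5 hr before compound addition, then incubate 24 hr at 37 C. CellTiter-Glo reagent is added for 30 min at room temperature before luminescence detection.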

[6] = Cell Viability - LYMP2-013 (AID 970);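 also: potency is read from the fitted curve at half-maximal effect; cells exposed to compound for 24 h at 37 °C; nearly all actives have a fitted effect of over 55% in size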
Summary of the method: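 In complete culture medium, human lymphoblastoid cells were dosed for 24 hr at 37 C, with tetraoctylammonium bromide (6.4pM to 92 uM) as positive control. Viability reflects luciferase-based ATP signal; AC50 derived from concentration-response curves.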

[7] = Cell Viability - LYMP2-015 (AID 971); also: potency is read from the fitted curve at half-maximal effect; nearly all actives have a fitted effect of over 55% in size
Summary of the method: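 AC50 values reflect Hill-model fits of ATP-based luminescence (CellTiter-Glo) from a human lymphoblastoid line, 2500 cells/well, treated 24 hr at 37 C.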

[8] = Cell Viability - LYMP2-017 (AID 972); also: potency is read from the fitted curve at half-maximal effect; nearly all actives have a fitted effect of over 55% in size
Summary of the method: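 In this qHTS format, lymphoblastoid cells in complete medium receive test compound for a day at 37 C before ATP content is quantified by luciferase luminescence. Reported AC50 figures come from standard Hill-equation curve fitting.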

[9] = Cell Viability - LYMP2-019 (AID 973)
Summary of the method: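 AC50 values come from Hill-equation modelling of qHTS concentration-response curves, where viability is measured as luciferase-based ATP luminescence in the lymphoblastoid line after 24 hr compound exposure in complete culture medium.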

[10] = Cell Viability - LYMP2-021 (AID 974)
Summary of the method: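 In qHTS format, compounds are tested against 2500 lymphoblastoid cells per well for 24 h; viable cell number is inferred from ATP-driven luciferase light, and Hill-equation fitting yields AC50 values.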

[11] = Cell Viability - LYMP2-023 (AID 975)
Summary of the method: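 In this qHTS, ATP-based luciferase luminescence (CellTiter-Glo) is quantified in human lymphoblastoid cells after 24 hr compound treatment at 37 C; tetraoctylammonium bromide serves as positive control. Concentration-response curves are Hill-fitted to give AC50.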

[12] = Cell Viability - LYMP2-008 (AID 980); also: potency is read from the fitted curve at half-maximal effect; nearly all actives have a fitted effect of over 60% in size
Summary of the method: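 Measured: ATP-dependent luminescence, proportional to viable cell number, in human lymphoblastoid cells treated 24 hr with compound in complete culture medium. Values are AC50s from Hill-equation modelling of qHTS titrations.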

[13] = Cell Viability - LYMP2-010 (AID 981)
Summary of the method: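 This 24 hr viability screen uses LYMP2-010 lymphoblastoid cells, quantifies ATP via luciferase luminescence, and derives AC50 from Hill fits of qHTS concentration-response data.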

[14] = Cell Viability - LYMP2-012 (AID 982)
[15] = Cell Viability - LYMP2-014 (AID 983);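 also: potency is read from the fitted curve at half-maximal effect; cells exposed to compound for 24 h at 37 °C; nearly all actives have a fitted effect of over 50% in size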
Summary of the method: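 Quantitative HTS in lymphoblastoid cells: 24 hr compound exposure, then CellTiter-Glo ATP luminescence. Positive control was tetraoctylammonium bromide, 6.4pM to 92 uM.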

[16] = Cell Viability - LYMP2-018 (AID 985); also: potency is read from the fitted curve at half-maximal effect; nearly all actives have a fitted effect of over 50% in size
Summary of the method: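 In this qHTS viability assay, cells are treated for 24 hr and cellular ATP is quantified by luciferase-based luminescence, with tetraoctylammonium bromide as positive control.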

[17] = Cell Viability - LYMP2-020 (AID 986)
Summary of the method: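 Cells at 2500 per well receive a 24 hr compound exposure at 37 C. Viability is measured as ATP-dependent luciferase luminescence, with AC50 modeled from qHTS concentration-response curves.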

[18] = Cell Viability - LYMP2-022 (AID 987)
Summary of the method: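 In this qHTS cytotoxicity screen, compound titrations were incubated 24 hr at 37 C with human lymphoblastoid cells in complete medium. Luciferase-based ATP luminescence provided the viability signal.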

[19] = Cell Viability - LYMP2-024 (AID 988); also: potency is read from the fitted curve at half-maximal effect; nearly all actives have a fitted effect of over 60% in size
Summary of the method: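 Cells at 2500 per well received compound for 24 hr after a 5 hr settling period. Viability was scored by CellTiter-Glo luminescence, with AC50 from Hill fits.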

[20] = Cell Viability - LYMP1-002 - Assay at 24 hr (AID 993); also: potency is read from the fitted curve at half-maximal effect
Summary of the method: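 Viability was judged from intracellular ATP using a luciferase read-out, following a 24-hour compound incubation at 37 C of lymphoblastoid cells seeded at 2500 per well. Concentration-response data were fitted to the Hill equation for AC50.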

[21] = Cell Viability - LYMP1-002 - Assay at 40 hr (AID 994); also: potency is read from the fitted curve at half-maximal effect; nearly all actives have a fitted effect of over 60% in size
Summary of the method: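 Concentration-dependent ATP loss after 40 hr treatment at 37 C defined toxicity; AC50 values were obtained by fitting the standard Hill equation.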

[22] = target: ATP-dependent 6-phosphofructokinase (Trypanosoma brucei brucei) (UniProt O15648); assay: qHTS Assay to Find Inhibitors of T. brucei phosphofructokinase: hit validation (AID 492961);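 also: luminescence reports ADP formed as PFK phosphorylates fructose-6-phosphate with ATP; series mostly up to about 51 µM; % is scaled to controls: 0 for no effect and ±100 for the full control effect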
Summary of the method: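 ADP-Glo luminescence read-out of ADP formed by 1.25 nM PFK from 0.1 mM ATP and 0.5 mM F6P (TEA pH 8.0, 45 min, RT). Compounds titrated; activity normalized to no-enzyme and full-enzyme controls.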

[23] = target: Glucocorticoid receptor (Homo sapiens) (UniProt P04150); assay: qHTS assay for small molecule agonists of glucocorticoid receptor signaling (AID 588532; active = well fitted curve in the direction sought with a large enough effect in the signal ratio, with a control signal flat; the % refers to the signal ratio;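 also: 100% = dexamethasone at 0.1 µM and 0% = DMSO only wells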); conditions: HeLa MMTV-bla, beta-lactamase ratio, agonist, 18 h; hits give high values; percent of dexamethasone control, DMSO zero
Summary of the method: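 Agonist-mode qHTS: GRE-driven beta-lactamase in HeLa cells exposed 18 h to titrated compounds (up to 92 uM), then CCF4 ratio read after 2 h at RT; Hill-fitted EC50, efficacy relative to 0.1 uM dexamethasone.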

[24] = target: Thyroid hormone receptor beta (Homo sapiens) (UniProt P10828); assay: qHTS assay for small molecule agonists of thyroid hormone receptor beta signaling (AID 588545; calls by dose curve)
Summary of the method: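 Agonist activity was read as beta-lactamase CCF4 fluorescence (405 ex, 460/530 em), scaled between DMSO (0%) and 10 nM T3 (100%), then Hill-fitted for EC50 and efficacy. HEK 293 TR-UAS-bla cells in 2% charcoal/dextran FBS medium were exposed 18 h at 37 C.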

[25] = target: Voltage-gated inwardly rectifying potassium channel KCNH2 (Homo sapiens) (UniProt Q12809); assay: qHTS Assay for Small Molecule Inhibitors of the Human hERG Channel Activity (AID 588834);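 also: top concentration of the series differs between compounds; % is scaled to controls: 0 for no effect and ±100 for the full control effect; lower thallium flux fluorescence means stronger hERG block; nearly all actives have a fitted effect of over 50% in size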
Summary of the method: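 Step 1: BacMam hERG transduction of U2OS, 4 hrs RT. Step 2: overnight 37 °C, plate 2000 cells/well, 4 hr. Step 3: FluxOR load, compound 10 min, stimulate, read fluorescence.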

Chain of Glucocorticoid receptor (Homo sapiens) (P04150 whole entry, looked up): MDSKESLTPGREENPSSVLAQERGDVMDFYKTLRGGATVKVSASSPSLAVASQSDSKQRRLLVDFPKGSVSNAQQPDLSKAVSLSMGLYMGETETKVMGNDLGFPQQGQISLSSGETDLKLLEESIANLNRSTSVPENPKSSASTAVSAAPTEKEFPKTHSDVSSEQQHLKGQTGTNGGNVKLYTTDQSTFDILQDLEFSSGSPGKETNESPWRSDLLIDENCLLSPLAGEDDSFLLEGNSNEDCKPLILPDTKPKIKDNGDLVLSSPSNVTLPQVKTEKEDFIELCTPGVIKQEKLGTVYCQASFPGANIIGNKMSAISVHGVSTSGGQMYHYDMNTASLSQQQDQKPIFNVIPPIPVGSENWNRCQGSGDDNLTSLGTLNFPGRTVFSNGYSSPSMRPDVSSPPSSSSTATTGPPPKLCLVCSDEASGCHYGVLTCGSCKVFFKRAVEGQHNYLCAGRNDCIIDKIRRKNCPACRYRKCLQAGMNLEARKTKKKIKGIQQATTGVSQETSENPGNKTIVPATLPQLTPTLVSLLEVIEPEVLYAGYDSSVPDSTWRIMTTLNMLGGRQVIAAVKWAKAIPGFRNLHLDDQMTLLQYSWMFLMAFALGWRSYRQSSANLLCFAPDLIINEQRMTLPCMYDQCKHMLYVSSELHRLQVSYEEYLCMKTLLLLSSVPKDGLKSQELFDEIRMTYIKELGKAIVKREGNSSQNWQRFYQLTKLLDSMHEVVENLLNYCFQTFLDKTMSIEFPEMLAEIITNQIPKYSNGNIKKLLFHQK
Chain of Thyroid hormone receptor beta (Homo sapiens) (P10828 whole entry, looked up): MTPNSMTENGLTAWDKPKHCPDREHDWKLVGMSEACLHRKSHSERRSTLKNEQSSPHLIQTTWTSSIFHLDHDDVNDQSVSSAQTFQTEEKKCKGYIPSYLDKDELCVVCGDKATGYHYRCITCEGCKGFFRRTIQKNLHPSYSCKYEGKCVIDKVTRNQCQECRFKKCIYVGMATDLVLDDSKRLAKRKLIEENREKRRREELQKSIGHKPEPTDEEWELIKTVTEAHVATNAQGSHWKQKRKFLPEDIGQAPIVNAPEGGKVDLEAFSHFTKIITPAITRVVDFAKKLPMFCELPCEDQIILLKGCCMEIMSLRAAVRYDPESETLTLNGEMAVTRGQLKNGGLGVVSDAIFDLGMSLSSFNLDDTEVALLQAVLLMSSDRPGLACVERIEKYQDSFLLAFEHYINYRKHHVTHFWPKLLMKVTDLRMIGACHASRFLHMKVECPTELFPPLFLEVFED
Chain of Voltage-gated inwardly rectifying potassium channel KCNH2 (Homo sapiens) (Q12809 whole entry, looked up): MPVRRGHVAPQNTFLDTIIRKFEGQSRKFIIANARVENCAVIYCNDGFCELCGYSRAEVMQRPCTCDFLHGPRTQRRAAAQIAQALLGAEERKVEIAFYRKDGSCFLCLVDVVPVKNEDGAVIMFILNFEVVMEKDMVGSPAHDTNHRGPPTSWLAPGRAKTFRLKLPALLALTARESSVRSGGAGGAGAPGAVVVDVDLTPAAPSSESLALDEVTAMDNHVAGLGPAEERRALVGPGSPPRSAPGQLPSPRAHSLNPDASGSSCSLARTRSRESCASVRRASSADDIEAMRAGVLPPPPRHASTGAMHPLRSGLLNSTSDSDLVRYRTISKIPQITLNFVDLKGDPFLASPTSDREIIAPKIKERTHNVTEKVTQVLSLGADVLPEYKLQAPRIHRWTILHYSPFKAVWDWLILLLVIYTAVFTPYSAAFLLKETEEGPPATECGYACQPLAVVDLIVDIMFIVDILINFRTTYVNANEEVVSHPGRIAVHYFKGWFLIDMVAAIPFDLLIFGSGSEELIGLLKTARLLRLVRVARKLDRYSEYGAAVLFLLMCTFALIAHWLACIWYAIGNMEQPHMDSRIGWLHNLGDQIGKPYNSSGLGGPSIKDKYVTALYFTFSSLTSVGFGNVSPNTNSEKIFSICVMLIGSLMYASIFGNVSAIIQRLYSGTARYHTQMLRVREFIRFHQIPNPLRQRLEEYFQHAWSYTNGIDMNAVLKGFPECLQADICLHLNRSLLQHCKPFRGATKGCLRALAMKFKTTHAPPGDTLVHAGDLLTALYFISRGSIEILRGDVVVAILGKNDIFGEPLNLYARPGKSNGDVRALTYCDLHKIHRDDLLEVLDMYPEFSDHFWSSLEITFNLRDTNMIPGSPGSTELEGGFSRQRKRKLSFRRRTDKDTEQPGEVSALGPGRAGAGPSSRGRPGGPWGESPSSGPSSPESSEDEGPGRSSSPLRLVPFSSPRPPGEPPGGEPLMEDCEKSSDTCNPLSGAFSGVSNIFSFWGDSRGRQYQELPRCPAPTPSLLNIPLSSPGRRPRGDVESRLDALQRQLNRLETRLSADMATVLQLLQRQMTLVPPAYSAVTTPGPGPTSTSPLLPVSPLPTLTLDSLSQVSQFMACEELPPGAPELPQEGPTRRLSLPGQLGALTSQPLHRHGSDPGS
Chain of ATP-dependent 6-phosphofructokinase (Trypanosoma brucei brucei) (O15648 whole entry, looked up): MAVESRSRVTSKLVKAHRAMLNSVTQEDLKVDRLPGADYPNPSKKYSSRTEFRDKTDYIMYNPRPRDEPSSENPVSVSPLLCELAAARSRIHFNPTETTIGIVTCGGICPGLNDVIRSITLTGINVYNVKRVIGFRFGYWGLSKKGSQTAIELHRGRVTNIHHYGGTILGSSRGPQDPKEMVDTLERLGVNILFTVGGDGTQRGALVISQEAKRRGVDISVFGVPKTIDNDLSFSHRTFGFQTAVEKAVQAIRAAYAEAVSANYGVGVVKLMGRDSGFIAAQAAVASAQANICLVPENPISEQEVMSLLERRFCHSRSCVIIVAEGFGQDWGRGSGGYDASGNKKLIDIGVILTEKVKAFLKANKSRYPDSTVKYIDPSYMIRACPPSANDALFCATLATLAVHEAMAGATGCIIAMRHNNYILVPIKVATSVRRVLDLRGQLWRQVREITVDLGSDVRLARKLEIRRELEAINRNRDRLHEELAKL

C=C1CC[C@H](O)C/C1=C/C=C1\CCC[C@]2(C)[C@@H]([C@H](C)CCCC(C)C)CC[C@@H]12
active: Potency [1] 39.8 µM | Potency [2] 39.8 µM | Potency [3] 39.8 µM | Potency [4] 50.1 µM | Potency [5] 50.1 µM | Potency [6] 50.1 µM | Potency [7] 39.8 µM | Potency [8] 50.1 µM | Potency [9] 39.8 µM | Potency [10] 39.8 µM | Potency [11] 50.1 µM | Potency [12] 50.1 µM | Potency [13] 39.8 µM | Potency [14] 50.1 µM | Potency [15] 50.1 µM | Potency [16] 39.8 µM | Potency [17] 50.1 µM | Potency [18] 31.6 µM | Potency [19] 39.8 µM | Potency [20] 50.1 µM | Potency [21] 50.1 µM
inactive: outcome [22] | activation [23] -3.67% | Potency [24] | Potency [25]
